Results as given in PubChem BioAssay AID1159580 (chemical genetic matrix, 2015).
Where “and” joins values, the source holds several entries; their conditions need not be identical. Equal entries are not always repeated. The whole screen tested about 5,500 compounds, of which about 2,000 (36%) were called active. Not shown: some 18% with an inconclusive outcome. Cut-off read from the data, not from the text of the source: active = normalized growth mostly below about 0.91 (no sharp cut-off); inconclusive = no clear call, values can overlap the other calls; inactive = mostly above about 0.92. The list shows a part of the results.

Experiment: chemical genetic growth profiling, strain panel (AID 1159580);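 note: tested at 20 µM; growth read once vehicle control cultures reached saturation at 30 °C; 1 = growth at the plate median or of vehicle wells; lower values mean less growth of the strain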
Conditions: S. cerevisiae deletion strains, growth OD

Measured: normalized growth

Nc1nc2c(c(=O)[nH]1)N(C=O)C(CNc1ccc(C(=O)N[C@@H](CCC(=O)O)C(=O)O)cc1)CN2 (stereo not given in full)
inactive: locus YAL021C, strain ccr4, active compounds read low 0.973 | locus YAL026C, strain drs2, active compounds read low 1 | locus YAL030W, strain snc1, active compounds read low 0.969 | locus YBL061C, strain skt5, active compounds read low 0.975 | locus YBR009C, strain hhf1, active compounds read low 1.02 | locus YBR021W, strain FUR4, active compounds read low 0.988 | locus YBR023C, strain chs3, active compounds read low 0.971 | locus YBR171W, strain sec66, active compounds read low 0.94 | locus YBR229C, strain ROT2, active compounds read low 0.991 | locus YBR231C, strain swc5, active compounds read low 0.943 | locus YBR279W, strain paf1, active compounds read low 0.991 | locus YCL011C, strain gbp2, active compounds read low 0.99 | locus YCL016C, strain dcc1, active compounds read low 1.02 | locus YCL029C, strain bik1, active compounds read low 0.985 | locus YCL061C, strain MRC1, active compounds read low 0.964 | locus YCL069W, strain vba3, active compounds read low 0.971 | locus YCR088W, strain abp1, active compounds read low 0.971 | locus YDL005C, strain med2, active compounds read low 0.963 | locus YDL035C, strain GPR1, active compounds read low 1.01 | locus YDL040C, strain nat1, active compounds read low 0.974 | locus YDL074C, strain BRE1, active compounds read low 0.999 | locus YDL101C, strain DUN1, active compounds read low 0.987 | locus YDL185W, strain tfp1, active compounds read low 0.986 | locus YDL192W, strain arf1, active compounds read low 0.981 | locus YDR001C, strain nth1, active compounds read low 0.956 | locus YDR069C, strain doa4, active compounds read low 0.94 | locus YDR101C, strain arx1, active compounds read low 1 | locus YDR137W, strain rgp1, active compounds read low 0.947 | locus YDR159W, strain sac3, active compounds read low 1.01 | locus YDR162C, strain NBP2, active compounds read low 1 | locus YDR195W, strain ref2 0.906 | locus YDR297W, strain sur2, active compounds read low 0.972 | locus YDR318W, strain mcm21, active compounds read low 0.985 | locus YDR334W, strain swr1, active compounds read low 0.934 | locus YDR335W, strain msn5, active compounds read low 0.964 | locus YDR388W, active compounds read low 0.985 | locus YDR392W, strain spt3, active compounds read low 1.1 | locus YDR502C, strain sam2, active compounds read low 0.985 | locus YEL003W, strain gim4, active compounds read low 0.971 | locus YEL037C, strain rad23, active compounds read low 0.978 | locus YEL061C, strain CIN8 (second series), active compounds read low 0.953 | locus YEL061C, strain CIN8, active compounds read low 0.996 | locus YER015W, strain faa2, active compounds read low 1.01 | locus YER016W, strain bim1, active compounds read low 0.99 | locus YER110C, active compounds read low 0.978 | locus YER111C, strain swi4, active compounds read low 0.968 | locus YER155C, strain BEM2 (second series), active compounds read low 0.954 | locus YER155C, strain BEM2, active compounds read low 0.981 | locus YER167W, strain BCK2, active compounds read low 0.993 | locus YFR010W, strain ubp6, active compounds read low 0.931 | locus YGL078C, strain dbp3, active compounds read low 0.967 | locus YGL086W, strain mad1, active compounds read low 1 | locus YGL167C, strain pmr1, active compounds read low 0.957 | locus YGL173C, strain kem1, active compounds read low 0.966 | locus YGL227W, strain vid30, active compounds read low 0.964 | locus YGL240W, strain doc1, active compounds read low 0.94 | locus YGL248W, strain PDE1, active compounds read low 0.982 | locus YGL253W, strain hxk2, active compounds read low 0.986 | locus YGR135W, strain pre9, active compounds read low 0.945 | locus YGR252W, strain gcn5, active compounds read low 0.948 | locus YHR013C, strain ard1, active compounds read low 0.972 | locus YHR027C, strain rpn1, active compounds read low 0.972 | locus YHR030C, strain SLT2, active compounds read low 0.993 and 0.985 | locus YHR079C, strain IRE1 (second series), active compounds read low 0.989 | locus YHR079C, strain IRE1, active compounds read low 1 | locus YHR094C, strain hxt1, active compounds read low 0.984 | locus YHR129C, strain ARP1, active compounds read low 0.99 | locus YHR142W, strain chs7, active compounds read low 0.957 | locus YHR200W, strain rpn10, active compounds read low 0.986 | locus YIL066C, strain RNR3, active compounds read low 0.989 | locus YIL073C, strain SPO22, active compounds read low 1.01 | locus YIL125W, strain kgd1, active compounds read low 0.989 | locus YIR030C, strain dcg1, active compounds read low 0.979 | locus YJL092W, strain hpr5, active compounds read low 0.963 | locus YJL095W, strain BCK1 (second series), active compounds read low 0.967 | locus YJL095W, strain BCK1, active compounds read low 0.975 and 1.02 | locus YJL115W, strain asf1, active compounds read low 0.949 | locus YJL129C, strain trk1, active compounds read low 0.954 | locus YJL134W, strain LCB3, active compounds read low 0.991 | locus YJL154C, strain vps35, active compounds read low 0.959 | locus YJL164C, strain tpk1, active compounds read low 1.02 | locus YJL166W, strain qcr8, active compounds read low 0.932 | locus YJL168C, strain set2, active compounds read low 0.981 | locus YJL187C, strain SWE1 (second series), active compounds read low 0.985 | locus YJL187C, strain SWE1, active compounds read low 0.977 | locus YJR043C, strain POL32, active compounds read low 1.01 | locus YJR066W, strain TOR1, active compounds read low 0.969 | locus YJR075W, strain HOC1, active compounds read low 0.993 | locus YKL009W, strain mrt4, active compounds read low 0.996 | locus YKL068W, active compounds read low 0.991 | locus YKL085W, strain MDH1 (second series), active compounds read low 0.979 | locus YKL085W, strain MDH1, active compounds read low 0.979 | locus YKL160W, strain elf1, active compounds read low 0.972 | locus YKL190W, strain CNB1, active compounds read low 1 | locus YKR001C, strain vps1, active compounds read low 0.997 | locus YKR026C, strain gcn3, active compounds read low 0.961 | locus YKR091W, strain srl3, active compounds read low 0.984 | locus YLL001W, strain dnm1, active compounds read low 0.926 | locus YLL026W, active compounds read low 0.948 | locus YLL041C, strain sdh2, active compounds read low 0.976 | locus YLR027C, strain aat2, active compounds read low 0.958 | locus YLR039C, strain RIC1, active compounds read low 0.958 | locus YLR058C, strain SHM2, active compounds read low 0.983 | locus YLR102C, strain apc9, active compounds read low 0.989 | locus YLR113W, strain HOG1, active compounds read low 1.02 | locus YLR221C, strain rsa3, active compounds read low 1.01 | locus YLR258W, strain gsy2, active compounds read low 1.01 | locus YLR262C, strain YPT6 (second series), active compounds read low 0.941 | locus YLR262C, strain YPT6, active compounds read low 1.02 | locus YLR268W, strain sec22, active compounds read low 0.984 | locus YLR320W, strain mms22, active compounds read low 1.01 | locus YLR330W, strain CHS5, active compounds read low 0.988 | locus YLR342W, strain FKS1 (second series), active compounds read low 1 | locus YLR342W, strain FKS1, active compounds read low 0.955 | locus YLR357W, strain rsc2, active compounds read low 0.928 | locus YLR370C, strain arc18, active compounds read low 0.959 | locus YLR371W, strain rom2, active compounds read low 0.975 | locus YLR384C, strain iki3, active compounds read low 0.958 | locus YLR418C, strain cdc73, active compounds read low 0.938 | locus YML016C, strain PPZ1, active compounds read low 0.992 | locus YML032C, strain rad52, active compounds read low 0.999 | locus YML120C, strain ndi1, active compounds read low 0.956 | locus YML124C, strain tub3, active compounds read low 0.991 | locus YMR058W, strain fet3, active compounds read low 0.954 | locus YMR078C, strain ctf18, active compounds read low 0.981 | locus YMR125W, strain sto1, active compounds read low 0.965 | locus YMR129W, active compounds read low 0.971 | locus YMR205C, strain PFK2, active compounds read low 0.978 | locus YMR223W, strain ubp8, active compounds read low 0.959 | locus YMR231W, strain pep5, active compounds read low 0.964 | locus YMR307W, strain GAS1, active compounds read low 0.961 | locus YNL067W, strain RPL9B, active compounds read low 0.999 | locus YNL071W, strain lat1, active compounds read low 0.984 | locus YNL128W, strain TEP1, active compounds read low 0.979 | locus YNL183C, strain NPR1, active compounds read low 0.97 | locus YNL209W, strain ssb2, active compounds read low 0.986 | locus YNL233W, strain BNI4, active compounds read low 0.986 | locus YNL248C, strain rpa49, active compounds read low 0.978 | locus YNL250W, strain rad50, active compounds read low 0.977 | locus YNL271C, strain bni1, active compounds read low 0.967 | locus YNL298W, strain CLA4, active compounds read low 0.985 | locus YNL307C, strain MCK1, active compounds read low 0.99 | locus YNL322C, strain KRE1 (second series), active compounds read low 0.965 | locus YNL322C, strain KRE1, active compounds read low 0.995 | locus YNR049C, strain mso1, active compounds read low 0.971 | locus YNR052C, strain pop2, active compounds read low 0.984 | locus YOL006C, strain TOP1, active compounds read low 0.964 | locus YOL012C, strain htz1 0.703 | locus YOL147C, strain pex11, active compounds read low 0.978 | locus YOR001W, strain rrp6, active compounds read low 0.943 | locus YOR061W, strain CKA2, active compounds read low 0.992 | locus YOR069W, strain VPS5, active compounds read low 0.989 | locus YOR070C, strain gyp1, active compounds read low 0.991 | locus YOR080W, strain dia2, active compounds read low 0.966 | locus YOR083W, strain WHI5, active compounds read low 0.961 | locus YOR106W, strain vam3, active compounds read low 0.943 | locus YOR136W, strain idh2, active compounds read low 0.99 | locus YOR144C, strain elg1, active compounds read low 0.992 | locus YOR184W, strain ser1, active compounds read low 0.978 | locus YOR231W, strain MKK1, active compounds read low 1.02 | locus YOR265W, strain rbl2, active compounds read low 0.965 | locus YOR270C, strain vph1, active compounds read low 0.957 | locus YOR290C, strain snf2, active compounds read low 1.01 | locus YOR316C, strain cot1, active compounds read low 0.987 | locus YPL051W, strain arl3, active compounds read low 0.985 | locus YPL055C, strain LGE1, active compounds read low 0.981 | locus YPL078C, strain atp4, active compounds read low 0.904 | locus YPL106C, strain sse1, active compounds read low 0.947 | locus YPL240C, strain hsp82, active compounds read low 0.968 | locus YPL256C, strain CLN2, active compounds read low 0.993 | locus YPR119W, strain clb2, active compounds read low 0.986 | locus YPR141C, strain kar3, active compounds read low 0.977 | locus YPR163C, strain tif3, active compounds read low 0.976 | locus YPR167C, strain met16, active compounds read low 0.986 | strain wtn01, active compounds read low 0.981
